Results from PubChem BioAssay (NCATS).
Several values for one entry are separate records, joined by “and”; a condition that tells them apart may be missing. Identical values can stand only once. Results filed as inconclusive are left out. A number with no mark means an inactive call. Activity calls are given as the source filed them. Calls come from the whole dose curve; as a rule, active = well fitted curve in the direction sought with a large enough effect; inconclusive = small, poorly fitted or top-dose-only effect, or another doubt; inactive = no such curve, though single readings can be large; an effect the other way counts as inactive or inconclusive.

Legend:
[1] = qHTS of pediatric cancer cell lines to identify multiple opportunities for drug repurposing: Confirmatory screen for Saos-2 cells (AID 1347127); note: nearly all actives have a fitted effect of over 60% in size; note: potency is the fitted concentration of half-maximal effect
Summary of the method: (§1)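 Cells (500-1,000/well) rested 5 h, then received compounds for 48 h; metabolically active cells were measured by CellTiter-Glo luminescence. Final concentrations spanned up to 46 µM (MIPE, 11-point) or 0.59 nM-46 µM (NPC, 8-point) in primary screens, 11-point in follow-ups.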

[2] = qHTS of pediatric cancer cell lines to identify multiple opportunities for drug repurposing: Confirmatory screen for OHS-50 cells (AID 1347128);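 note: compound exposure lasted 48 h at 37 degrees C; nearly all actives have a fitted effect of over 55% in size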; note: potency is the fitted concentration of half-maximal effect
Summary of the method: as §1

[3] = qHTS of pediatric cancer cell lines to identify multiple opportunities for drug repurposing: Confirmatory screen for SK-N-SH cells (AID 1347129);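 note: cells exposed to compound for 48 h before viability read; nearly all actives have a fitted effect of over 60% in size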; note: potency is the fitted concentration of half-maximal effect
Summary of the method: as §1

[4] = system: Zika virus NS2B-NS3 protease; test: Primary screen GU AMC qHTS for Zika virus inhibitors (AID 1347154); note: nearly all actives have a fitted effect of over 70% in size; note: potency is the fitted concentration of half-maximal effect;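 for activity change, negative = inhibition: 0% = no-inhibitor control and -100% = no-enzyme control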
Summary of the method: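 Fluorogenic AMC-substrate cleavage by noncovalent NS2B-NS3 protease complex (25 nM, pH 8.0 Tris buffer with Tween 20) followed for 15 minutes at room temperature (~20% conversion). Percent inhibition from ex340/em450 signal change, fitted by 4-parameter Hill equation.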

Furin (Homo sapiens) = Furin (Homo sapiens) (UniProt P09958); test: Furin counterscreen qHTS for Zika virus inhibitors (AID 1347149); note: nearly all actives have a fitted effect of over 70% in size; note: potency is the fitted concentration of half-maximal effect;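 for activity change, negative = inhibition: purified recombinant full-length human furin enzyme at 5 nM; fluorescence gain from furin cutting a BOC-RVRR-AMC peptide substrate over 15 min; top concentration of the series differs between compounds; plate controls were no-inhibitor control for no effect and no-enzyme control for full effect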
Summary of the method: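 Counterscreen measures cleavage of 2 microM BOC-RVRR-AMC, below its ~15 microM Km, by 5 nM full-length human furin at pH 7.0 after a 15-min compound preincubation. Inhibition derives from the 15-min fluorescence increase at 37C.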

[5] = system: Zika virus NS2B-NS3 protease (linked construct); test: Confirmatory screen NINDS AMC qHTS for Zika virus inhibitors (AID 1347152); note: nearly all actives have a fitted effect of over 70% in size; note: potency is the fitted concentration of half-maximal effect;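 for activity change, negative = inhibition: AMC fluorescence gain from cleaved Bz-Nle-KRR-AMC substrate over 15 min; top concentration of the series differs between compounds; 0% = no-inhibitor control and -100% = no-enzyme control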
Summary of the method: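 Concentration-response confirmation used the NINDS linked protease (NS2B hydrophilic domain joined to NS3 protease domain), 1 nM, with a 15-min compound preincubation. Substrate, Nle-KRR-AMC at 10 microM, was read by UV fluorescence before and after 15 min.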

[6] = qHTS of pediatric cancer cell lines to identify multiple opportunities for drug repurposing: Confirmatory screen for Rh30 cells (AID 1347126); note: potency is the fitted concentration of half-maximal effect; nearly all actives have a fitted effect of over 55% in size
Summary of the method: as §1

[7] = system: Zika virus NS2B-NS3 protease (unlinked complex); test: Confirmatory screen GU AMC qHTS for Zika virus inhibitors (AID 1347153); note: nearly all actives have a fitted effect of over 70% in size;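 for Potency: enzyme at 25 nM with substrate at 10 µM below its Km of 18.3 µM; potency is the fitted concentration of half-maximal effect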
Summary of the method: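 Compounds were preincubated 15 min at room temperature with 25 nM noncovalent NS2B-NS3 protease at pH 8.0; AMC substrate added at 10 microM and 15-min fluorescence gain (340/450 nm) converted to percent inhibition, fitted 4-parameter.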

[8] = system: Zika virus NS2B-NS3 protease (unlinked); test: Optimization of GU AMC qHTS for Zika virus inhibitors: Unlinked NS2B-NS3 protease assay (AID 1347151);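 note: series mostly up to about 52 µM; 0% = no-inhibitor control and -100% = no-enzyme control; nearly all actives have a fitted effect of over 80% in size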
Summary of the method: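 In this qHTS, compounds acted on 25 nM unlinked Zika NS2B–NS3 in pH 8.0 Tris/Tween buffer. Cleavage of an AMC peptide ran 15 min at room temperature, to about 20% conversion.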

[9] = Confirmatory screen GU Rhodamine qHTS for Zika virus inhibitors qHTS (AID 1347157); conditions: purified enzyme assay, Rhodamine110 substrate fluorescence, 15 min
Summary of the method: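 In dose–response format, inhibition of unlinked protease (25 nM) was measured with 1.5 microM bis-peptide Rhodamine110 substrate. Aprotinin served as the intraplate control.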

Chain of Furin (Homo sapiens) (P09958 whole entry, looked up): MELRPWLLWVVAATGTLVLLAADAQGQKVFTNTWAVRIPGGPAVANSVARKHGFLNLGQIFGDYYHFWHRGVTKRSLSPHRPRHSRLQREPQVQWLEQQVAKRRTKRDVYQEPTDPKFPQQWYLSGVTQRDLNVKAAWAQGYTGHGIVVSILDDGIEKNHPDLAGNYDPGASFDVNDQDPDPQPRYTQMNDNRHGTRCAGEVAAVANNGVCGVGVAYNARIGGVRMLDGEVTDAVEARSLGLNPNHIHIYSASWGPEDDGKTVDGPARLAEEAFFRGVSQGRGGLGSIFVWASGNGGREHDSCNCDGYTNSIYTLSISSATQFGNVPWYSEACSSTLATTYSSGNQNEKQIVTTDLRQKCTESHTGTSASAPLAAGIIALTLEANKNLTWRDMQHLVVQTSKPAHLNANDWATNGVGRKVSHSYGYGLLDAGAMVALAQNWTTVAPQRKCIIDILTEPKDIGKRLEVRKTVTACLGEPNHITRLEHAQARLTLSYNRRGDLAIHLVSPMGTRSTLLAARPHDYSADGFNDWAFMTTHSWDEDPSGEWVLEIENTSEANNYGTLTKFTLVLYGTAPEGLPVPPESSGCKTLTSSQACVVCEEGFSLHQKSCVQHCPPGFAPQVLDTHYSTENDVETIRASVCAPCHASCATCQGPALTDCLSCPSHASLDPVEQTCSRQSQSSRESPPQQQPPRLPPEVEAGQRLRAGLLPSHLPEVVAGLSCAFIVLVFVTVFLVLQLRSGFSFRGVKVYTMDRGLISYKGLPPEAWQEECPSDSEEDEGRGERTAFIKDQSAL

O=C1c2c(O)cccc2[C@@H]([C@@H]2O[C@H](CO)[C@@H](O)[C@H](O)[C@H]2O)c2cc(CO)cc(O)c21
Potency [1]: inactive | Potency [2]: inactive | Potency [3]: inactive

C=CC(=O)Nc1cccc(Nc2nc(NC3CCC(N(C)C)CC3)nc3c2ncn3C(C)C)c1 (stereo not drawn)
Potency [1]: 1.65 µM (active) | Potency [2]: 2.08 µM (active) | Potency [3]: 2.96 µM (active) | Potency [4]: inactive

CC(=O)ON=C1C(c2c(O)[nH]c3cc(Br)ccc23)=Nc2ccccc21
Potency [1]: 13.1 µM (active) | Potency [2]: 14.7 µM (active) | Potency [3]: 23.5 µM (active) | Potency [4]: inactive

O=C1NCCc2[nH]c(-c3ccncc3)cc21
Potency [1]: 3.69 µM (active) | Potency [2]: 2.93 µM (active) | Potency [3]: 2.09 µM (active) | Potency [4]: inactive

CCCCC(=O)O[C@]1(C(=O)CO)[C@@H](C)C[C@H]2[C@@H]3CCC4=CC(=O)C=C[C@]4(C)[C@@]3(F)[C@@H](O)C[C@@]21C
Potency [1]: inactive | Potency [2]: inactive | Potency [3]: inactive

Cn1cnc(=N)c2[nH]cnc21
Potency [1]: inactive | Potency [2]: inactive | Potency [3]: inactive | Potency [4]: inactive

NC(=O)Nc1cc(-c2ccc(CN3CCOCC3)cc2)sc1C(N)=O
Potency [1]: 13.1 µM (active) | Potency [3]: 14.8 µM (active)

COc1cccc2c1C(=O)c1c(O)c3c(c(O)c1C2=O)C[C@@](O)(C(=O)CO)C[C@@H]3O[C@H]1C[C@H](N)[C@@H](O)[C@H](C)O1
Potency [1]: 0.293 µM (active) | Potency [2]: 1.47 µM (active) | Potency [3]: 0.332 µM (active)

CC[C@]12C=CCN3CC[C@@]4(c5cc([C@@]6(C(=O)OC)C[C@H]7C[C@@H](C(C)(F)F)CN(Cc8c6[nH]c6ccccc86)C7)c(OC)cc5N(C)[C@H]4[C@@](O)(C(=O)OC)[C@H]1OC(C)=O)[C@@H]32
Potency [1]: inactive | Potency [2]: inactive | Potency [3]: inactive | Potency [4]: inactive

NC(=O)Nc1sc(-c2ccc(F)cc2)cc1C(N)=O
Potency [3]: 14.8 µM (active) | Potency [4]: inactive

Cc1cnc(Nc2ccc(N3CCN(C)CC3)cc2)nc1Nc1cccc(S(=O)(=O)NC(C)(C)C)c1
Potency [1]: 3.69 µM (active) | Potency [2]: 2.93 µM (active) | Potency [3]: 2.35 µM (active)

COc1cc(C[C@@H](CO)[C@H](CO)Cc2ccc(O)c(OC)c2)ccc1O
Potency [2]: inactive | Potency [3]: inactive

CC(C=CC1=C(C)CCCC1(C)C)=CC=CC(C)=CC(=O)Nc1ccc(O)cc1
Potency [1]: 38 µM (active) | Potency [2]: 42.7 µM (active) | Potency [3]: 38.2 µM (active)

CS[C@H]1SC[C@@H]2C(=O)N(C)[C@H](C(C)C)C(=O)OC[C@H](NC(=O)c3cnc4ccccc4n3)C(=O)N[C@H](C)C(=O)N(C)[C@@H]1C(=O)N(C)[C@H](C(C)C)C(=O)OC[C@H](NC(=O)c1cnc3ccccc3n1)C(=O)N[C@H](C)C(=O)N2C
Potency [1]: inactive | Potency [2]: 0.0147 µM (active) | Potency [3]: 0.0132 µM (active) | Potency [4]: inactive

O=C(Nc1cc2cc[nH]c2cn1)c1ccccc1
Potency [2]: 10.4 µM (active) | Potency [3]: 10.5 µM (active) | Potency [4]: inactive

CN[C@@H]1C[C@H]2O[C@@](C)([C@H]1OC)n1c3ccccc3c3c4c(c5c6ccccc6n2c5c31)C(=O)N[C@H]4O
Potency [1]: 0.585 µM (active) | Potency [2]: 0.585 µM (active) | Potency [3]: 0.332 µM (active) | Potency (Furin (Homo sapiens)): inactive | Potency [5]: 19.2 µM (active) | Potency [4]: 21.5 µM (active)

C[C@H]1[C@@H](OC(=O)CCC(=O)O)O[C@@H]2O[C@@]3(C)CC[C@@H]4[C@H](C)CC[C@@H]1[C@@]24OO3
Potency [1]: 1.31 µM (active) | Potency [2]: 3.29 µM (active) | Potency [4]: inactive

Cn1cc(-c2cnn3c(N)c(Br)c([C@H]4CCCNC4)nc23)cn1
Potency [6]: 3.69 µM (active) | Potency [3]: 18.7 µM (active) | Potency [4]: inactive

COc1ccc(S(=O)(=O)Nc2cc(-c3c(O)ccc4ccccc34)c(O)c3ccccc23)cc1
Potency (Furin (Homo sapiens)): inactive | Potency [5]: 19.2 µM (active) | Potency [7]: 24.1 µM (active) | Potency [4]: 24.1 µM (active)

CCOC(=O)C1=C(C)NC(=S)NC1c1cccc(O)c1 (stereo not drawn)
Potency [3]: inactive | Potency [4]: inactive

Cc1[nH]c(C=C2C(=O)Nc3ccccc32)c(C)c1CCC(=O)O
Potency [1]: inactive | Potency [2]: inactive | Potency [3]: inactive | Potency [4]: inactive

COc1ccc(Nc2cc(-c3cnc(N)nc3)nc(N3CCOCC3)n2)cn1
Potency [1]: 3.29 µM (active) | Potency [2]: 6.57 µM (active) | Potency [3]: 5.9 µM (active) | Potency [4]: inactive

N#Cc1c(C2CCNCC2)cc(-c2c(O)cccc2OCC2CC2)nc1N
Potency [1]: inactive | Potency [3]: 23.5 µM (active)

CNC(=O)c1cccc(-c2ccc3c(N4CCOC[C@H]4C)nc(N4CCOC[C@H]4C)nc3n2)c1
Potency [2]: 6.57 µM (active) | Potency [3]: 2.64 µM (active) | Potency (Furin (Homo sapiens)): inactive | Potency [5]: inactive | Potency [7]: inactive

COC(=O)C1C2CC3c4[nH]c5cc(OC)ccc5c4CCN3CC2CC(OC(=O)c2cc(OC)c(OC)c(OC)c2)C1OC (stereo not drawn)
Potency [1]: 5.85 µM (active) | Potency [4]: inactive

CCOc1cc2ncc(C#N)c(Nc3ccc(OCc4ccccn4)c(Cl)c3)c2cc1NC(=O)C=CCN(C)C
Potency [6]: 5.85 µM (active) | Potency [4]: inactive

COc1cc(C=CC(=O)CC(=O)C=Cc2ccc(O)c(OC)c2)ccc1O
Potency [1]: 33.9 µM (active)

CCC(C=C[C@@H]1OC(=O)C=C[C@H]1C)=C[C@H](C)CC=CC(C)=C[C@@H](C)C(=O)[C@@H](C)[C@H](O)[C@@H](C)CC(C)=CC(=O)O
Potency [2]: 0.0161 µM (active) | activity change, negative = inhibition [4]: 23.8% [at 2.16 µM]

CC(N[C@H]1CCCC[C@H]1NC(=O)c1ccc(Cl)cc1)c1cccc2ccccc12 (stereo partly drawn)
Potency [1]: 26.1 µM (active) | Potency [2]: 20.8 µM (active) | Potency [3]: 9.35 µM (active) | Potency [4]: inactive

Cc1ncc(-c2ccnc(Nc3ccc(S(C)(=O)=O)cc3)n2)n1C(C)C
Potency [1]: 3.69 µM (active) | Potency [2]: 3.29 µM (active) | Potency [3]: 4.18 µM (active)

C[C@H]1COc2c(N3CCN(C)CC3)c(F)cc3c(=O)c(C(=O)O)cn1c23
Potency (Furin (Homo sapiens)): 24.1 µM (active) | Potency [5]: 24.1 µM (active) | Potency [4]: 27.1 µM (active) and 10.6 µM (active)

C=CC(=O)Nc1ccc2ncnc(Nc3ccc(OCc4cccc(F)c4)c(Cl)c3)c2c1
Potency [1]: 7.37 µM (active) | Potency [2]: 6.57 µM (active) | Potency [3]: 16.6 µM (active) | Potency [4]: inactive

O=C1NC(=O)[C@@H](c2cn3c4c(cccc24)CCC3)[C@H]1c1c[nH]c2ccccc12
Potency [1]: 0.928 µM (active) | Potency [4]: inactive

CCc1cnn2c(NCc3ccc[n+]([O-])c3)cc(N3CCCC[C@@H]3CCO)nc12
Potency [1]: inactive | Potency [3]: inactive | Potency [4]: inactive

COc1cc(O)c2c(c1)C1OC1C[C@H](O)[C@H](O)C(=O)C=CC[C@H](C)OC2=O (stereo partly drawn)
Potency [1]: 9.27 µM (active) | Potency [3]: 4.69 µM (active)

CC[C@@]1([C@@H]2O[C@@H]([C@H]3O[C@@](O)(CO)[C@H](C)C[C@H]3C)C[C@H]2C)CC[C@H]([C@]2(C)CC[C@]3(C[C@H](O)[C@@H](C)[C@@H]([C@@H](C)[C@@H](OC)[C@H](C)C(=O)O)O3)O2)O1
Potency [1]: 0.723 µM (active) | Potency [2]: 0.456 µM (active) | Potency [3]: 0.645 µM (active) | Potency [4]: inactive

c1cc(N[C@@H]2CCNC2)nc(-c2cnc3ccc(-c4cn[nH]c4)cn23)c1
Potency (Furin (Homo sapiens)): 24.1 µM (active) | Potency [5]: 24.1 µM (active) | Potency [4]: 19.2 µM (active)

O=C(C=CC=Cc1ccc2c(c1)OCO2)N1CCCCC1
Potency [1]: inactive | Potency [2]: inactive | Potency [3]: inactive

CCCCCCCCc1ccc(CCC(N)(CO)CO)cc1
outcome [8]: inactive

CC(C)c1cc(C(C)C)c(CC(=O)NS(=O)(=O)Oc2c(C(C)C)cccc2C(C)C)c(C(C)C)c1
Potency [9]: 2.21 µM (active)

O=c1c(O)c(-c2ccc(O)c(O)c2)oc2cc(O)ccc12
Potency [9]: 44.7 µM (active)

CN(C)CC(=O)N1CCC(c2ccc(NC(=O)c3ncc(C#N)[nH]3)c(C3=CCCCC3)c2)CC1
Potency [9]: 12.4 µM (active)
